Among the data in PubChem BioAssay AID493131 (Broad Institute, 2011) are activation values, retold here.

Molecules are shown by their SMILES. About 3,300 (0.97%) of roughly 340,000 compounds were called active. For the sample, actives were picked, then their nearest neighbours and some compounds at random. Values without a mark were called inactive.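 How the source made its calls: active means mean activation above about 17%, with every replicate also reaching it (limit read from the data, passing the limit was not always enough); inconclusive means only one of the two conditions met; inactive means the rest.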

For this experiment, the target named is Protein FosB (Mus musculus) (UniProt P13346). Put plainly: enhancers of mouse delta FosB DNA binding – biochemical, fluorescence polarization, TAMRA-CDK5 oligo, single point, primary screen (AID 493131).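 Further: fluorescence polarization rise as delta FosB binds a TAMRA Cdk5 AP-1 oligo.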 The following applies: purified delta FosB, at 25 µM, active compounds read high, percent of positive-control signal above neutral wells.
Sequence of Protein FosB (Mus musculus) (P13346 whole entry, looked up): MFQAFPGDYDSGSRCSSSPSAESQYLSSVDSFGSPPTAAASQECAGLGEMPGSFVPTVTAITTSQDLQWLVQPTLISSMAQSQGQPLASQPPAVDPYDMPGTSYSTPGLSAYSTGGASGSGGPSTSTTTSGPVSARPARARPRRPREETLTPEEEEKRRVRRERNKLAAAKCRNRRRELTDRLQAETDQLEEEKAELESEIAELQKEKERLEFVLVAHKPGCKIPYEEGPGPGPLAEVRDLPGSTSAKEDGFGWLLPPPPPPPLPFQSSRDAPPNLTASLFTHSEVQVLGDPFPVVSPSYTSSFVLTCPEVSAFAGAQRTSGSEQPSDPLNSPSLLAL
In the case of `O=C(c1cccc(N2CCCC2=O)c1)N1CCOCC1`, the activation is -2.25%.
As to `COc1ccc(Cl)cc1NC(=O)CNc1ccccc1F`, the activation was 0.137%.
The figure for `CCOc1ccccc1NC(=O)Cn1nnc(C(=O)NCc2cccs2)c1N` is 28.6% (active).
The figure for `Cc1ccc2occ(/C=N/NC(=O)c3ccccc3C)c(=O)c2c1` is -9.18%; for `CC(C)(C)NC(=O)c1cccc(NC(=O)Cc2ccc(Br)cc2)c1` it is -8.13%; for `COc1ccc2c(c1)c(=O)c(C(=O)c1ccc(Cl)cc1)cn2CC(=O)Nc1ccc(F)cc1` it is 101% (active).
The result for `COc1ccc(S(=O)(=O)N2CCCC2CNC(=O)C(=O)NC2CC2)cc1` (stereo not drawn) reads -3.99%.
`CS(=O)(=O)N(CC(=O)NCc1ccco1)c1ccc2c(c1)OCO2`: the activation was 2.32%.
The result for `Cc1cccc(Nc2nnc(SCC(=O)c3c(N)n(C4CC4)c(=O)[nH]c3=O)s2)c1C` reads -2.18%; that for `O=C(Nc1ccc(N2CCN(C(=O)c3cccs3)CC2)cc1)c1cccnc1Cl`, -0.363%.
The figure for `c1ccc(C2=Nc3cccc4cccc(c34)N2)cc1` is 28.1% (active).
The figure for `O=C(Nc1ccc(N2CCCC2=O)cc1)c1cncc(Br)c1` is -1.59%; for `CC(C(=O)O)N1C(=O)c2cccc3cccc1c23` (stereo not drawn) it is 2.8%; for `O=C(NCc1ccccc1)C1CCCN(S(=O)(=O)c2cccs2)C1` (stereo not drawn) it is -3.74%.
`O=C(NNC(=O)c1ccc2ccccc2c1)c1ccc(Cl)cc1`: the activation is 4.76%.
The figure for `Cc1cccc(-n2nc3c(c2NC(=O)c2cc4ccccc4o2)CS(=O)(=O)C3)c1` is -22.1%.
The figure for `CCCCCCCCCCOC(=O)Cn1c(COc2cccc(OC)c2)[n+](C)c2ccccc21` is 28.7% (active); for `O=C(NC1CCCC1)C(c1ccc(Cl)cc1)N(C(=O)c1csnn1)C1CC1` (stereo not drawn) it is -6.23%.
The result for `COc1ccc(CNC(=O)c2ccc3oc(C(C)C)nc3c2)cc1` reads -6.34%; that for `Cc1ccc(OS(=O)Nc2cccc3nccnc23)cc1` (stereo not drawn), -0.877%.
On to `O=C(Cc1cccs1)N/N=C/c1ccc(OCc2ccccc2)cc1`, for which the activation was -8.99%.
The figure for `COc1cccc2c1C(=O)c1c(O)c3c(c(O)c1C2=O)CC(O)(C(C)=NNC(=O)c1ccc(Cl)c(Cl)c1)CC3OC1CC(N)C(O)C(C)O1` (stereo not drawn) is -409%; for `Cn1c(=O)oc2cc(S(=O)(=O)N3CCC(C(=O)Nc4ccc(OC(F)(F)F)cc4)CC3)ccc21` it is 32.2% (active).
The result for `Cc1oc(CC(C)C)c(CN2CCCC2)c1C(=O)O` reads 4.27%.
The result for `COc1c(O)cc2oc(-c3ccc(O)c(O)c3)cc(=O)c2c1O` reads -4.25%; that for `O=C1c2ccncc2C(=O)N1C1CCCCC1`, -3.57%; that for `COc1ccc(S(=O)(=O)N2CCCCC2)cc1NC(=O)c1cc([N+](=O)[O-])ccc1N1CCOCC1`, 5.22%.
With `Cc1ccc(CC2CC(=O)N(c3ccc4c(c3)OCCO4)C2=O)cc1` (stereo not drawn), the activation was -9.23%.
The result for `COc1cccc(CNC(=O)c2cccnc2Sc2ccc(Cl)cc2)c1` reads -12%; that for `Cn1c(=O)c2ccccc2n(CC(=O)Nc2ccc3c(c2)OCCO3)c1=O`, 5.57%; that for `COc1ccc(/C=C/C(=O)Nc2c(C)nn(C)c2C)cc1COc1ccc(Br)cc1`, 21.7% (active).
For `COc1ccccc1CNC(=O)COC(=O)CNS(=O)(=O)c1ccc(NC(C)=O)cc1`, the activation is 0.477%.
The figure for `CCc1nnc(NS(=O)(=O)c2ccc(NC(=S)NC(=O)/C=C/c3cccs3)cc2)s1` is -19.1%.
The result for `C=CCc1ccccc1OCC(O)CN1CCN(CCO)CC1` (stereo not drawn) reads -2.68%; that for `Cc1ccc(-c2cc(C(=O)N/N=C/C=C/c3ccccc3)n[nH]2)o1`, 23.5% (active); that for `N#CCCN1CCN(S(=O)(=O)c2ccc(S(=O)(=O)NC3CCCCC3)cc2)CC1`, -3.88%.
The figure for `Cc1cc(SCC(=O)NCCN2C(=O)CSC2=O)nc2ccccc12` is 5.19%; for `CCN(C(=O)CSc1nc2ccccc2n1CC)C1CCS(=O)(=O)C1` (stereo not drawn) it is -12.5%; for `CCNC(=O)COC(=O)/C=C/c1c(C)nn(Cc2cccc(OC)c2)c1Cl` it is -7.6%.
For the molecule `Cc1cccc(CSc2nc3c(c(=O)n2C)SCC3)c1`, the activation was -8.87%.
For `CCOc1ccc(S(=O)(=O)NCCC(=O)NCC(C)(C)N2CCOCC2)cc1`, the activation was -1.62%.
The result for `CCCCn1c(N)c(N(CCC(C)C)C(=O)COC(=O)c2cccnc2OCC)c(=O)[nH]c1=O` reads 1.39%.
The figure for `Cn1ccc(=Nc2ccc(NC(=O)c3ccc(N=c4ccn(C)c5ccc([N+](=O)[O-])cc45)cc3)cc2)cc1` is 62.2% (active).
As to `COc1ccc(/C=C/C(=O)Nc2ccc(C34CC5CC(CC(O)(C5)C3)C4)cc2)cc1OC`, the activation is 51.4% (active).
For the molecule `COC(=O)c1ccc(NC(=O)CSc2nc(N)c(NC(=O)c3ccc(Br)o3)c(=O)[nH]2)cc1`, the activation is 10.1%.
The result for `COC(=O)c1scc(C)c1NC(=O)CSc1ccc(Cl)cc1` reads 35% (active); that for `CCn1nc(C)c(/C=N/NC(=O)Cc2ccc(Cl)cc2)c1C`, -5.48%; that for `COc1ccc(-c2cc3nc(C)c(CCC(=O)NC(C)CCc4ccco4)c(C)n3n2)c(OC)c1` (stereo not drawn), -2.13%.
In the case of `Cc1ccc2c(c1)C1CN(C)CCC1N2C(=S)Nc1ccc(OC(F)F)cc1` (stereo not drawn), the activation is -5.28%.
For `COc1ccc(C(=O)Nc2c(N)nc(SCC(=O)Nc3ccc(C(C)=O)cc3)[nH]c2=O)cc1`, the activation is 22% (active).
For `CCc1ccc2nc(N(CCCN(C)C)C(=O)c3ccc4c(c3)OCCO4)sc2c1`, the activation is -10.5%.
The figure for `c1ccc2c(CCN3CCNC[C@H]3Cc3cccc4ccccc34)cccc2c1` is 12.1%; for `Cn1cccc1/C=C1\SC(=O)N(CC(=O)Nc2ccc(F)cc2)C1=O` it is 30.6% (active).
The figure for `COc1ccc(S(=O)(=O)N(C)CC(=O)Nc2ccc3c(c2)OCCO3)cc1OC` is -3.7%; for `O=C(Nc1ccc2ccccc2c1)/C(=C\c1ccc2c(c1)OCO2)NC(=O)c1ccco1` it is 5.94%; for `C=CCNC(=O)c1ccc2c3n(nc2c1)-c1ccc(C)cc1CO3` it is -4.63%.
The result for `C/C(CC(=O)NCc1ccc(Cl)cc1)=N\NC(=O)COc1ccc(C)cc1Br` reads -6.55%; that for `CS(=O)(=O)N(CC(=O)N1CCCC1)Cc1ccccc1`, -9%.
Regarding `COc1ccc(/C=N/NC(=O)c2ccncc2)cc1CN1CCCc2ccccc21`, the activation was -19.4%.
For `Nc1ccccc1/C=N\N=C/c1ccccc1N`, the activation is 1.65%.
The result for `CCCCn1c(N)c(N(CCC(C)C)C(=O)c2ccc([N+](=O)[O-])o2)c(=O)[nH]c1=O` reads -0.599%.
For the molecule `CN1CCN(c2nc(Nc3ccc(O)cc3)nc3ccccc23)CC1`, the activation is 10.9%.
The figure for `C=CCn1c(=O)n(C)c2c(=O)n(C)c(=O)n(C)c21` is -1.42%.
The figure for `O=C(CCc1nnc(CCCCc2ccccc2)o1)NC(c1cccnc1)C(F)(F)F` (stereo not drawn) is -5.13%; for `C#CCOCCOCCOCCNc1nc(N2CCN(C(=O)C(Cc3ccc(O)cc3)n3cc(C(N)CC(C)C)nn3)CC2)nc(N2CCN(C(=O)C(Cc3ccc(O)cc3)n3cc(C(N)C(C)CC)nn3)CC2)n1` (stereo not drawn) it is 22.4% (active).
The figure for `CCCc1nnc(SCC(=O)Nc2ccc(C(=O)OCC)cc2)o1` is -7.89%; for `CC(NS(=O)(=O)c1ccc(Cl)cc1)C(=O)Nc1ccc2c(c1)OCCO2` (stereo not drawn) it is 1.9%.
Turning to `CC(C)c1cc(C(=O)N/N=C/C(Br)=C/c2ccccc2)n[nH]1`, the activation was -3.49%.
The figure for `O=C(Nc1ccccc1)c1ccc(NC(=O)c2cccs2)cc1` is 19% (active); for `COc1ccc(OC)c(NC(=O)Cn2c(=O)oc3ccccc32)c1` it is -3.42%; for `Cc1cccc(C)c1NC(=O)c1ccc(CN2CCc3ccccc3C2)cc1` it is 5.39%.
The figure for `O=C(CN(Cc1ccccc1)C(=O)CCC(=O)Nc1ccccn1)NCCc1ccccc1` is -12.5%.
The result for `COc1ccc(NC(=O)c2ccc(C#CC(C)(C)O)cc2)cc1` reads -5.48%.
On to `CS(=O)(=O)N(CC(=O)N1CCN(Cc2ccccc2)CC1)c1ccc2c(c1)OCCO2`, for which the activation was -2.7%.
The figure for `Cc1ccc(NC(=O)NNC(=O)c2sccc2-n2cccc2)cc1` is -2.71%; for `CCN(CC)CCOc1ccc2c(c1)C(=NNC(=O)c1ccccn1)c1cc(OCCN(CC)CC)ccc1-2` it is 79.1% (active).
As to `Cc1ccc(/C=N/NC(=O)COc2ccccc2-c2ccccc2)cc1`, the activation was 2.13%.
The figure for `O=C(Cn1cnc2c(nnn2Cc2ccc(F)cc2)c1=O)NCc1ccc2c(c1)OCO2` is 17.6% (active).
Regarding `Nc1ccc(C(=O)OCC(=O)NC2CCS(=O)(=O)C2)cc1[N+](=O)[O-]` (stereo not drawn), the activation is -1.21%.
For the molecule `O=C(NCCN=C1NS(=O)(=O)c2ccccc21)c1ccc(S(=O)(=O)N2CCOCC2)cc1`, the activation was -16.1%.
The result for `CN1CCN(CCCNC(=O)c2cc3c(=O)oc4ccccc4c3s2)CC1` reads -39.5%; that for `COc1ccc(Br)cc1C(=O)NC(=S)Nc1cc(-c2nc3ccccc3[nH]2)ccc1C`, 30.2% (active).
`O=C(/C=C/c1ccc(F)cc1)NC(=S)NNC(=O)c1cccnc1`: the activation is -8.6%.
The figure for `CC1CCCCC1NC(=O)/C(C#N)=C/C=C/c1ccccc1[N+](=O)[O-]` (stereo not drawn) is -2.37%; for `COC(=O)c1nc2n(n1)C(c1ccc([N+](=O)[O-])cc1)C(C(=O)Nc1ccc(Cl)cc1)=C(C)N2` (stereo not drawn) it is 34.5% (active); for `O=C(NCc1ccc2c(c1)OCO2)c1c(-c2ccsc2)sc2ccccc12` it is -2.79%.
The figure for `COC(=O)c1cc(NC(=O)CN2CCN(C(C)=O)CC2)cc(C(=O)OC)c1` is 2.81%.
For `CC(=O)c1ccc(NC(=O)C2CC(=O)Nc3nc4ccccc4n32)cc1` (stereo not drawn), the activation was 19.8% (active).
The result for `CCOC(=O)COn1c(=O)c(-c2ccc(OCC)cc2)[n+]([O-])c2ccccc21` reads -3.65%; that for `Cn1ccnc1SCC(=O)Nc1ccc2c(c1)OCCO2`, -4.18%.
The result for `O=C(Nc1ccccc1)C1CC(=O)n2c(nc3ccccc32)N1` (stereo not drawn) reads 12%; that for `CC(=O)N1CSCC1C(=O)O` (stereo not drawn), 0.385%.
For the molecule `Cc1ccccc1-c1nc(CS(=O)(=O)CC(=O)N2CCc3ccccc3C2)c(C)o1`, the activation was -5.6%.
